Assay outcomes as filed in PubChem BioAssay.
KB-3-1 cytotox: KB-3-1 parental cell cytotoxicity; KB-3-1 viability, CellTiter-Glo ATP luminescence, 72 h; Potency, µM (series often up to 46.1 µM), hits mostly cytotoxic; 400,000 compounds, 1.4% hits; AID 1347075; further: potency means the concentration at half of the fitted maximal effect; on the % scale 0 is the no-effect control and ±100 the full control effect; nearly all actives have a fitted effect of over 60% in size
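Cells are dispensed, compounds pinned in, plates held at 37 °C for 72 h, then CellTiter-Glo is added and luminescence read after 10 minutes. Cell line: parental KB-3-1 in phenol-red-free DMEM, 10% FBS.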
KCNH2 3.1 block: blocks the human KCNH2 3.1 channel isoform. U2OS KCNH2 3.1, thallium flux FluxOr; hits give low values. activity change, % (tested at about 1.8 µM). 340,000 compounds, 0.95% hits;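 active means maximum activity change below -70%; inconclusive means maximum activity change from -70% to -50%; inactive means maximum activity change above -50%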;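 further: thallium influx rate constant from kinetic fluorescence after stimulation buffer; on the % scale 0 is the no-effect control and ±100 the full control effect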
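Measured as rate of thallium-driven FluxOr signal in transduced U2OS cells carrying the 3.1 channel, read kinetically for 2 min upon stimulation; values are rate constants scaled to DMSO control wells.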
SW480 rereplic: induces DNA re-replication in SW480 colon adenocarcinoma cells; SW480 DNA re-replication, Hoechst DNA content imaging, 48 h; Potency, µM (doses to about 46.1 µM), for the others: at the top dose re-replication activation, actives largely listed as activators; 340,000 compounds, 1.8% hits; AID 624297; further: potency means the concentration at half of the fitted maximal effect; % of control where 0% means no effect; nearly all actives have a fitted effect of over 55% in size
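Readout is total intensity of Hoechst-stained nuclei, excited at 405 nm and collected at 500-530 nm. Compound treatment lasted 48 hr at 37 C in 5% CO2 before staining.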
KB-V1 MDR tox: KB-V1 MDR subline cytotoxicity | 400,000 compounds, 3.4% hits | Potency, µM (highest dose often 46.1 µM), actives largely listed as cytotoxic | KB-V1 MDR cells viability, CellTiter-Glo, 72 h; further: potency means the concentration at half of the fitted maximal effect; on the % scale 0 is the no-effect control and ±100 the full control effect; nearly all actives have a fitted effect of over 60% in size
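In this primary screen, KB-V1 cells overexpressing P-gp are incubated with library compounds (lowest to highest concentration) for 72 h at 37 degrees C before a luminescent ATP viability read.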
MCF10A rereplic: DNA re-replication induction in MCF 10a cells; Potency, µM (top dose mostly 46.1 µM), for the others: at the top dose activity, positive = re-replication, usual class: activators; 350,000 compounds, 2.9% hits; MCF 10A DNA re-replication, Hoechst nuclear intensity, 48 h; further: potency means the concentration at half of the fitted maximal effect; % of control where 0% means no effect; nearly all actives have a fitted effect of over 50% in size
KCNH2 WT inh: KCNH2 (human, wildtype) channel inhibition. Q12809. U2OS, BacMam KCNH2, thallium flux FluxOr; hits give low values. activity change, % at 1.84 µM. 340,000 compounds, 0.37% hits;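 active means maximum activity change below -70%; inconclusive means maximum activity change between -70% and -50%; inactive means maximum activity change above -50%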; further: on the % scale 0 is the no-effect control and ±100 the full control effect
Target sequence (Q12809 whole entry, looked up): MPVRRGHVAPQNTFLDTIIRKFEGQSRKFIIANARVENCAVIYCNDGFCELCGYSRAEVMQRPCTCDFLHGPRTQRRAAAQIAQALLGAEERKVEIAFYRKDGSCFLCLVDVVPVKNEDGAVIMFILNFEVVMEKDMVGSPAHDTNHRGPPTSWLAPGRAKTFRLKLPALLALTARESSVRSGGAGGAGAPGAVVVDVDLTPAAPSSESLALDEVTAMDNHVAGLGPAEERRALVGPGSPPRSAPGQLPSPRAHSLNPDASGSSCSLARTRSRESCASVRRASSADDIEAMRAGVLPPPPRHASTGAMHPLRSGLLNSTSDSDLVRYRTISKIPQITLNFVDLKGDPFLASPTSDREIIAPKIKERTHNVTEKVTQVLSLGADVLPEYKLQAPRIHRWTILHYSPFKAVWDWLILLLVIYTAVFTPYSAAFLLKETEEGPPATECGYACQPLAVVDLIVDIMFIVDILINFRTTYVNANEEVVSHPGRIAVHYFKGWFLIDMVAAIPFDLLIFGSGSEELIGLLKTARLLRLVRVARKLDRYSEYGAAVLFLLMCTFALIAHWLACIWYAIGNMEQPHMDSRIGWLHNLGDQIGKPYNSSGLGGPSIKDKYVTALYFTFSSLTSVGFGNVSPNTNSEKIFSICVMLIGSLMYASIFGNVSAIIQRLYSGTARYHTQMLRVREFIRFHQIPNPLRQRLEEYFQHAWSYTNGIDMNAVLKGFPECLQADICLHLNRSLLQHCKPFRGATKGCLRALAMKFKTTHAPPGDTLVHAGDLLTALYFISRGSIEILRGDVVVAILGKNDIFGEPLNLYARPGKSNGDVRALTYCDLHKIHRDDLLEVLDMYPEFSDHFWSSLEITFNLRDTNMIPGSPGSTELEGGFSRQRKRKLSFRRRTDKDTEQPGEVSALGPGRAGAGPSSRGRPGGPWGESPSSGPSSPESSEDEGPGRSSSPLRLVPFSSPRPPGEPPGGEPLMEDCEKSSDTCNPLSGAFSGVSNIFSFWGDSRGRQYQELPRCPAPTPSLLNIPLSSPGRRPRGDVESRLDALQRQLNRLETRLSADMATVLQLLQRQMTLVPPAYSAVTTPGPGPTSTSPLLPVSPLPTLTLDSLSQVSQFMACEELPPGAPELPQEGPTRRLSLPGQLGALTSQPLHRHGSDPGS
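U2OS cells were transduced with wild-type KCNH2 virus (2.03 x 10^8 / mL) for 4 h at room temperature, then cultured overnight at 37 C. Thallium flux was read with FluxOr dye. Rate constants were normalized to DMSO controls.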
The depositor's hits bear a star. Rows were chosen to be rich in hits. Some 7.6% of all compounds tested hit in one or more screens of this group. Unless noted, the call rests on the fitted dose curve; in most records, active means well fitted curve in the direction sought with a large enough effect; inconclusive means small, poorly fitted or top-dose-only effect, or another doubt; inactive means no such curve, though single readings can be large; an effect the other way counts as inactive or inconclusive.

Screening COc1ccc(N2CCN(C(CNC(=O)CC(C)(C)C)c3ccc4c(c3)OCO4)CC2)cc1 (centres undefined) returned KB-3-1 cytotox inconclusive, KCNH2 3.1 block -9.7, SW480 rereplic -1.5%, KB-V1 MDR tox inactive, MCF10A rereplic 3.2% and KCNH2 WT inh 10.2.
`CC(C)(C)c1ccc(C2CC2C(=O)N/N=C\c2cc3ccccc3nc2Cl)cc1` (centres undefined) gave KB-3-1 cytotox inactive, KCNH2 3.1 block -14.4, SW480 rereplic -6.7%, KB-V1 MDR tox 10.3µM*, MCF10A rereplic 10.7% and KCNH2 WT inh -2.1.
For Cc1ccccc1OCC(=O)NNC(=O)Nc1ccc(Cl)cc1 the results were KB-3-1 cytotox 4.11µM*, KCNH2 3.1 block 5.4, SW480 rereplic inconclusive, KB-V1 MDR tox 5.17µM*, MCF10A rereplic 3.66µM* and KCNH2 WT inh 0.8.
COc1ccc2cc(-c3cc(C(=O)OCC(=O)NC4CCS(=O)(=O)C4)c4ccccc4n3)ccc2c1 (centres undefined) was read as KB-3-1 cytotox inactive, KCNH2 3.1 block 0.3, SW480 rereplic inconclusive, KB-V1 MDR tox inactive, MCF10A rereplic 7.31µM* and KCNH2 WT inh -2.5.
For O=C(CC1S/C(=N\S(=O)(=O)c2ccccc2)N(c2ccccc2)C1=O)Nc1ccc(F)cc1 (centres undefined) the results were KB-3-1 cytotox inactive, KCNH2 3.1 block -80.3*, SW480 rereplic 1.4%, KB-V1 MDR tox inactive, MCF10A rereplic -2.5% and KCNH2 WT inh -29.2.
`COc1ccc(NC(=O)COC(=O)c2ccc(S(=O)(=O)N3CCCCC3)cc2)c(OC)c1` gave KB-3-1 cytotox inactive, KCNH2 3.1 block 8.7, KB-V1 MDR tox inactive and KCNH2 WT inh 13.6.
For COC(=O)C1=C(C)NC(=O)CC1c1cc2c(cc1Br)OCO2 (centres undefined) the results were KB-3-1 cytotox inactive, KCNH2 3.1 block -2.6, SW480 rereplic -6.5%, KB-V1 MDR tox inactive, MCF10A rereplic 3.9% and KCNH2 WT inh 10.0.
`CCOc1ccccc1NC(=O)COC(=O)c1cn(CC)c2nc(C)ccc2c1=O` gave KB-3-1 cytotox inactive and KB-V1 MDR tox inactive.
For COc1ccc(C(=O)N2CCN(c3nc4cc(C)ccc4cc3C#N)CC2)c(OC)c1 the results were KB-3-1 cytotox inactive, KCNH2 3.1 block 16.8, SW480 rereplic -6.7%, KB-V1 MDR tox inconclusive, MCF10A rereplic -1.8% and KCNH2 WT inh 6.5.
Screening Cc1cccc(C2=NN(c3ccc(Br)cc3)[C@@H](C(=O)N3CCOC3=O)[C@@H]2c2ccc(F)cc2)c1 returned KB-3-1 cytotox inactive, KCNH2 3.1 block -2.9, SW480 rereplic 9.2µM*, KB-V1 MDR tox inactive, MCF10A rereplic inconclusive and KCNH2 WT inh 0.0.
CCOc1ccc2c(c1)OC(c1ccc(C)cc1)(C(F)(F)F)NC2=O (centres undefined) was read as KB-3-1 cytotox inactive, KCNH2 3.1 block -1.3, SW480 rereplic inconclusive, KB-V1 MDR tox 1.3µM*, MCF10A rereplic 1.46µM* and KCNH2 WT inh 28.4.
COc1cc(/C=N/Nc2ccc(C(F)(F)F)cn2)cc(OC)c1O was read as KB-3-1 cytotox inconclusive, KCNH2 3.1 block -18.9, SW480 rereplic 11.6µM*, KB-V1 MDR tox inactive, MCF10A rereplic 23.0% and KCNH2 WT inh 7.7.
`CCOc1ccc(N2CC(NC(=O)c3ccc4ccccc4c3)CC2=O)cc1` (centres undefined) gave KB-3-1 cytotox inactive, KCNH2 3.1 block -2.2, SW480 rereplic 13.5%, KB-V1 MDR tox inactive, MCF10A rereplic inconclusive and KCNH2 WT inh 10.1.
`Cc1noc(/C=C/N(C)C)c1S(=O)(=O)N1CCCC(C(=O)Nc2ccccc2F)C1` (centres undefined) gave KB-3-1 cytotox inactive, KCNH2 3.1 block 8.9, SW480 rereplic inconclusive, KB-V1 MDR tox inactive, MCF10A rereplic 23.1µM* and KCNH2 WT inh -3.5.
Screening CCOc1ccccc1C(=O)NC1CCN(Cc2nnnn2C2CCCC2)CC1 returned KB-3-1 cytotox inactive, KCNH2 3.1 block -7.4, SW480 rereplic -1.0%, KB-V1 MDR tox 9.2µM*, MCF10A rereplic 20.5% and KCNH2 WT inh 16.5.
Screening COC(=O)c1ccc(CSc2nc3c([nH]c4ccccc43)c(=O)n2-c2cccc(Cl)c2)o1 returned KB-3-1 cytotox inactive and KB-V1 MDR tox inactive.
Screening Cc1onc(-c2ccccc2)c1C(=O)Nc1nc(-c2cc(F)ccc2F)cs1 returned KB-3-1 cytotox inactive, KCNH2 3.1 block 3.1, SW480 rereplic 0.8%, KB-V1 MDR tox inactive, MCF10A rereplic inconclusive and KCNH2 WT inh 7.7.
Screening O=C(O)C1CCC(=O)N1Cc1ccc(F)cc1 (centres undefined) returned KB-3-1 cytotox inactive, KCNH2 3.1 block 16.3, SW480 rereplic 10.4%, KB-V1 MDR tox inactive, MCF10A rereplic 16.4µM* and KCNH2 WT inh -11.6.
Screening CN1CC[C@]23c4ccccc4N[C@H]1[C@]21CCN(C)[C@H]3Nc2ccccc21 returned KB-3-1 cytotox inactive, KCNH2 3.1 block 6.9, SW480 rereplic -19.9%, KB-V1 MDR tox inactive, MCF10A rereplic -28.5% and KCNH2 WT inh -14.4.
Screening Cc1ccccc1-n1sc2cc(F)ccc2c1=O returned KB-3-1 cytotox inconclusive, KCNH2 3.1 block -5.2, SW480 rereplic inconclusive, KB-V1 MDR tox inconclusive, MCF10A rereplic 16.4µM* and KCNH2 WT inh 1.6.
`Cc1ccc(S(=O)(=O)NCCC(=O)OCC(=O)N(Cc2ccccc2)C(C)(C)C)cc1` gave KB-3-1 cytotox inactive, KCNH2 3.1 block -25.6, SW480 rereplic -30.8%, KB-V1 MDR tox inactive, MCF10A rereplic 19.2% and KCNH2 WT inh -3.7.
For COc1ccccc1C(=O)NC1(C(F)(F)F)NC(=O)N(CCc2ccccc2)C1=O (centres undefined) the results were KB-3-1 cytotox inactive and KB-V1 MDR tox inconclusive.
`CCc1c(C(=O)NCc2ccccc2Cl)[nH]c(C)c1C(C)=O` gave KB-3-1 cytotox inactive, KCNH2 3.1 block -9.8, SW480 rereplic -0.7%, KB-V1 MDR tox 7.31µM*, MCF10A rereplic inconclusive and KCNH2 WT inh -2.3.
Screening CC(C)(C)C(=O)NC1CC2CCCC(C1)N2C(=O)Nc1ccc(Cl)cc1 (centres undefined) returned KB-3-1 cytotox inactive, KCNH2 3.1 block 1.8, SW480 rereplic 3.1%, KB-V1 MDR tox inactive, MCF10A rereplic -0.2% and KCNH2 WT inh -21.3.
CCC(=O)N(C(=O)CC)N1CCN(c2ccncc2S(=O)(=O)N2CCCCC2)CC1 was read as KB-3-1 cytotox 0.0291µM*, KCNH2 3.1 block -3.3, SW480 rereplic 0.5%, KB-V1 MDR tox inactive, MCF10A rereplic 4.7% and KCNH2 WT inh 19.6.
Cc1cccc(C)c1OCC(=O)N/N=C/c1ccc2c(c1)OCO2 was read as KB-3-1 cytotox inconclusive, KCNH2 3.1 block -0.6, SW480 rereplic inconclusive, KB-V1 MDR tox 5.17µM*, MCF10A rereplic 5.8µM* and KCNH2 WT inh 6.1.
